Source: PubChem
Rows were chosen to be rich in hits. Some 2.4% of all compounds tested hit in one or more screens of this group.
Cruzain inh noDet: qHTS Assay for Promiscuous and Specific Inhibitors of Cruzain (without detergent) | AID 1476, 2009 | Potency, µM, hits mostly inhibitors | Cruzipain (Trypanosoma cruzi), P25779 | purified cruzain, Z-FR-AMC fluorescence, no detergent | hit rate 2.3% among 200,000; note: nearly all actives have a fitted effect of over 40% in size
Target sequence (P25779 123-467 limits assumed): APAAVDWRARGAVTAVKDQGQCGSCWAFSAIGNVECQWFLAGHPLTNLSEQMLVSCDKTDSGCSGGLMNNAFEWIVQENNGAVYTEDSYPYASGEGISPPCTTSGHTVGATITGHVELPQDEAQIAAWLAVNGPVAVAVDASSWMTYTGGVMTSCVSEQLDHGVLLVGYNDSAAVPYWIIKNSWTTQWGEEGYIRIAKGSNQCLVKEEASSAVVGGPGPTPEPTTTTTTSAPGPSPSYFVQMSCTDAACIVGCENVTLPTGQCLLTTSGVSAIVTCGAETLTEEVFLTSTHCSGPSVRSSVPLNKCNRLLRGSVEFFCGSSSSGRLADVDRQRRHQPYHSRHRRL
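Purified cruzain at 1.5 nM, pre-incubated 15 min with compound at room temperature in 100 mM sodium acetate pH 5.5, 5 mM DTT, 0.00005% Triton X-100. Reaction started with 2 uM Z-FR-AMC; AMC fluorescence increase over 60 s gives rate.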
Cruzain Triton: qHTS Assay for Promiscuous and Specific Inhibitors of Cruzain (with detergent). Cruzipain (Trypanosoma cruzi), P25779. Potency, µM, most hits filed as inhibitors. hit rate 0.43% among 200,000. purified cruzain, Z-FR-AMC fluorescence, 0.01% Triton; note: nearly all actives have a fitted effect of over 40% in size
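Cruzain (1.5 nM) preincubated 15 min at RT with compound in 100 mM sodium acetate pH 5.5, 5 mM DTT, 0.01% Triton X-100. Reaction started with 2 uM Z-FR-AMC; AMC fluorescence (ex 360/em 450 nm) change over 60 s gave rate.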
A number is an active result; – = inactive; ? = inconclusive; ! = not confirmed by another sample. Calls come from the whole dose curve; as a rule, active = well fitted curve in the direction sought with a large enough effect; inconclusive = small, poorly fitted or top-dose-only effect, or another doubt; inactive = no such curve, though single readings can be large; an effect the other way counts as inactive or inconclusive.

SMILES | Cruzain inh noDet | Cruzain Triton
COC(=O)c1c(N)n(-c2ccc(OC)c(OC)c2)c2nc3ccccc3nc12 | – | –
COc1ccc(CN(Cc2ccco2)c2cnc(S(C)(=O)=O)nc2C(=O)Nc2ccc(C)cc2C)cc1 | ? | –
O=S(=O)(c1ccc(N2CCC(c3ccc(Cl)cc3)=N2)cc1)N(CCO)CCO | ? | –
O=C(c1ccccc1)[C@H]1[C@H](c2ccccc2)[C@@]2(N=C(c3ccccc3)OC2=O)C2c3ccccc3C=NN21 (some centres not stated) | 10µM | –
Cc1ccc(CN2C(=O)C3(c4ccccc42)N(c2cccc(C(F)(F)F)c2)C(=O)CS3(=O)=O)cc1 (configuration not stated) | 12.6µM | –
CCOC(=O)c1sc(NC(=O)CSc2nc(-c3ccco3)cc(C(F)(F)F)n2)c(C(=O)OC)c1C | – | –
CCN1C(c2ccccc2)=C(c2ccccc2)S/C1=C/C=C1\SC(=S)N(C)C1=O | 10µM | –
CN1CCN(c2ncc3nc(CCc4ccccc4)c(=O)n(C)c3n2)CC1 | – | –
COc1ccc(/C=C/C(=O)NCC(=O)N/N=C/c2cc(Br)ccc2OCc2ccccc2)cc1 | 6.31µM | –
O=C(Nc1ccc(Cn2cccn2)cc1)c1ccc(COc2cccc(Br)c2)cc1 | – | –
CCOC(=O)c1c(NC(=O)C2c3ccccc3Oc3ccccc32)sc(C(N)=O)c1C | – | –
Cc1nn(-c2ccccc2)c2sc(C(=O)OCn3nnc4ccccc4c3=O)cc12 | 25µM | –
CCOC(=O)/C(=C\C=C\c1ccccc1)NC(=O)c1ccccc1 | – | –
CCCCN(c1ccccc1)c1ncnc2c1cnn2-c1ccc(Cl)cc1 | – | –
Nc1cccc(C2=Nc3cccc4cccc(c34)N2)c1 | 7.9µM | –
Cc1cccc(NC(=O)c2ccc(N(Cc3ccccc3)S(C)(=O)=O)cc2)c1 | – | –
O=C(c1ccc2c(c1)OCO2)c1cn(Cc2ccc(Cl)cc2)c2ccc(F)cc2c1=O | 25µM | –
COc1ccc(-c2cc(C(=O)Nc3cccc(C(C)=O)c3)no2)cc1OC | – | –
CSc1nc2c([nH]c3ccccc32)c(=O)n1-c1ccc(C)cc1 | – | –
Cc1csc(NC(=O)CSc2ncnc3c2cnn3-c2ccccc2Cl)n1 | – | –
O=C(COc1ccc2ccccc2c1)Nc1nc2ccccc2[nH]1 | 25µM | –
COc1ccc(CCNc2nc3ccccc3n3nnnc23)cc1OC | – | –
COc1ccc(O)c(/C=N/NC(=O)c2ccc(OCc3cccc(Br)c3)cc2)c1 | 7.94µM | –
CCc1cc2c(=O)nc3n(c2s1)Cc1ccccc1/C3=C(/O)c1ccccc1Cl | 25.1µM | –
O=C(Cc1ccccc1)Nc1nnc(-c2cccs2)s1 | 25µM | –
SMILES | Cruzain inh noDet | Cruzain Triton
Cc1cc2oc(=O)cc(CSc3nnc(-c4cccs4)o3)c2cc1C(C)C | 12.6µM | –
NC(=O)CSc1nc2ccc(NC(=O)COc3ccccc3)cc2s1 | – | –
COc1ccc(-c2nc(NC(=O)c3ccc(OCC(=O)N4CCOCC4)c(OC)c3)sc2C)cc1 | ? | –
Cc1ccc2nc(/C(C#N)=C\c3ccc([N+](=O)[O-])o3)[nH]c2c1 | ? | –
O=C(COc1ccc2c(c1)OCO2)Nc1ccc2c(c1)oc1ccccc12 | 10µM | –
Cc1c(Cl)cccc1NC(=O)c1cc(S(=O)(=O)N2CCCCC2)cn1C | – | –
Cc1cc(C)c(S(=O)(=O)Nc2cc(Cl)c3oc4c(c3c2)C(=O)CCC4)cc1C | – | –
COc1ccc(OCC(=O)NCc2ccc3c(c2)CCN3C(=O)c2ccc(F)cc2)cc1 | – | –
Cc1cc(NC(=O)c2cc(-c3ccccc3C)nc3ccccc23)no1 | – | –
CN(C)c1ccc(-c2nnn(CC(=O)Nc3ccccc3N3CCOCC3)n2)cc1 | – | –
COc1ccc(NC(=O)Cn2nc(-c3ccncc3)ccc2=O)cc1Cl | – | –
O=C(COc1ccc2ccccc2c1)NCCNC(=O)COc1ccc2ccccc2c1 | 25µM | –
CCNC(=S)N/N=C1\C(=O)c2cccc3cccc1c23 | ? | –
FC(F)(F)c1cc(-c2ccccc2)nc(NC2CCCC2)n1 | – | –
CCOC(=O)c1c(NC(=O)c2ccccc2Cl)sc2c1CCCC2 | – | –
CCCOc1cc(N(CC)CC)ccc1/C=C(/C#N)c1nc2ccc(C)cc2[nH]1 | 20µM | –
Cc1ccccc1OCC(=O)Nc1ccccc1OCc1cc(=O)n2ccccc2n1 | – | –
Cc1cc(C)cc(Nc2nc3c(S(=O)(=O)c4ccccc4)nnn3c3ccccc23)c1 | ? | –
Nc1cc(=O)nc(SCC(=O)Nc2ccccc2)n1CCc1ccccc1 | – | –
O=C(Nc1cccc(Cl)c1)Nc1ccccc1OCc1cc(=O)n2ccccc2n1 | – | –
O=C(c1ccccc1)c1nn(-c2ccc(Cl)cc2)cc1C(=O)c1cc2ccccc2oc1=O | 25µM | –
CCOC(=O)c1c(NC(=O)C(=O)N/N=C(\C)c2ccc(OC)cc2)sc2c1CCCCC2 | – | –
